These results are taken from PubChem BioAssay.

Active and inactive are the calls of the source.

Experiment [1] can be described thus: optical density shifts of acrAB sulA E. coli – strain DRC41, OD650, 48 h, E. coli filamentation inducer project, primary screen (AID 1152).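 Note: E. coli MC1000 strain DRC41 lacking acrAB efflux pump and sulA.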 Particulars: higher = more signal, called active from +8 up or from −8 down.
Experiment [2] in a line: probe aLefty1 binding on compound microarray – biochemical, small-molecule microarray, 635/667 nm fluorescence, primary screen (AID 1153).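 Note: score merges spot fluorescence with signal-to-noise ratio from the scanned slide images.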 As to conditions: higher = more signal.
A short description of experiment [3]: plasmodial surface anion channel blockers, osmotic lysis – cell-based, P. falciparum Indochina, OD700, 1 h, primary screen (AID 1154). As to conditions: P. falciparum Indochina infected RBC osmotic lysis, higher = more signal, called active from +8 up or from −8 down.
The nature of experiment [4]: plasmodial surface anion channel blockers, osmotic lysis – cell-based, P. falciparum Indochina, OD700, 2 h, primary screen (AID 1155).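 Note: lysis reports solute entry through the parasite surface anion channel PSAC.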 Particulars: P. falciparum Indochina infected erythrocytes, higher = more signal, called active from +8 up or from −8 down.
The nature of experiment [5]: changes in parasitized red cell lysis, either direction – P. falciparum Indochina, OD700, 3 h, PSAC antagonist project, primary screen (AID 1156). Particulars: P. falciparum-infected erythrocytes, osmotic lysis, higher = more signal, called active from +8 up or from −8 down.
A short description of experiment [6]: plasmodial surface anion channel blockers, osmotic lysis – cell-based, P. falciparum Indochina, OD700, 18 h, primary screen (AID 1157). As to conditions: P. falciparum Indochina infected erythrocytes, osmotic lysis OD700, 18 h; higher = more signal, called active from +8 up or from −8 down.
The nature of experiment [7]: S6 kinase pathway phospho-S6 level changes – cell-based, A549, cytoblot, luminescence, serum-stimulated, primary screen (AID 1158).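 Note: serum-stimulated A549 lung adenocarcinoma cells; signal is phosphorylated S6 detected by cytoblot immunostaining with HRP secondary.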 Particulars: 5 h, higher = more signal.
The target in experiment [8] is NADPH oxidase 2 (Homo sapiens) (UniProt P04839). Nature of the experiment: compounds shifting NOX2 Amplex Red fluorescence – cell-based, HEK293-NOX2, PMA-stimulated, NOX inhibitor project, primary screen (AID 1159). Note: test concentration not given here. Particulars: 45 min, higher = more signal, called active from +8 up or from −8 down.
Experiment [9] deals with NADPH oxidase 4 (Homo sapiens) (UniProt Q9NPH5). The experiment in a line: compounds shifting NOX4 Amplex Red fluorescence – cell-based, HEK293-NOX4, tetracycline-induced, NOX inhibitor project, primary screen (AID 1160). Particulars: HEK293-NOX4, Amplex Red H2O2 fluorescence, 45 min; higher = more signal, called active from +8 up or from −8 down.
Experiment [10] addresses NADPH oxidase 5 (Homo sapiens) (UniProt Q96PH1). Nature of the experiment: compounds shifting NOX5 Amplex Red fluorescence – cell-based, HEK293-NOX5, NOX inhibitor project, primary screen (AID 1161). Particulars: HEK293-NOX5, ionomycin, 45 min, higher = more signal.
Experiment [11] is described as follows: compound effects on lung adenocarcinoma cell viability – A549, calcein-AM fluorescence, 48 h, basal, profiling panel (AID 1162). Note: test concentration not given here. As to conditions: higher = more signal.
Experiment [12] in a line: compound effects on differentiated 3T3-L1 adipocyte viability – cell-based, 3T3-L1 adipocytes, calcein-AM fluorescence, 48 h, basal, profiling panel (AID 1163). Note: test concentration not given here. Particulars: 3T3-L1 adipocytes viability, higher = more signal.
Experiment [13] in a line: compound effects on hepatocellular carcinoma cell viability – HepG2, calcein-AM fluorescence, 48 h, basal, profiling panel (AID 1164). Note: test concentration not given here. As to conditions: higher = more signal.
Experiment [14] is described as follows: compound effects on multiple myeloma cell viability – MM1S, calcein-AM fluorescence, 48 h, basal, profiling panel (AID 1165).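 Note: viability of MM1S multiple myeloma cells under basal unstimulated conditions; test concentration not given here.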 Particulars: higher = more signal.
The nature of experiment [15]: calcein-AM signal in unstimulated myeloma cells – cell-based, calcein-AM fluorescence, 48 h, PK04 Diversity Set, profiling panel (AID 1166).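 Note: cells grown under basal conditions without added stimulus; test concentration not given here.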 Particulars: RPMI8226 myeloma viability, higher = more signal.
A short description of experiment [16]: JC-1 mitochondrial signal, unstimulated HepG2 cells – cell-based, JC-1 fluorescence, 24 h, 100 nL compound, profiling panel (AID 1167). Note: test concentration not given here. As to conditions: HepG2 mitochondrial potential, higher = more signal.
Experiment [17] in a line: JC-1 mitochondrial signal, unstimulated adipocytes – cell-based, JC-1 fluorescence, 3T3-L1 adipocytes, 24 h, 100 nL compound, profiling panel (AID 1168). Note: test concentration not given here. Particulars: JC-1 mitochondrial fluorescence, higher = more signal, called active from +8 up or from −8 down.
Experiment [18] is described as follows: JC-1 mitochondrial signal, unstimulated myeloma cells – cell-based, JC-1 fluorescence, RPMI8226, 24 h, 100 nL compound, profiling panel (AID 1169). Note: test concentration not given here. As to conditions: JC-1 mitochondrial potential fluorescence, higher = more signal.
Experiment [19] can be described thus: JC-1 mitochondrial signal, unstimulated MM1S myeloma – cell-based, JC-1 fluorescence, 24 h, 100 nL compound, profiling panel (AID 1170). Note: test concentration not given here. Particulars: MM1S mitochondrial potential, higher = more signal.
Experiment [20] is described as follows: resazurin metabolic signal in A549 cells – cell-based, resazurin fluorescence, 24 h, PK04 Diversity Set, profiling panel (AID 1171). Note: test concentration not given here. Particulars: A549 viability, higher = more signal, called active from +8 up or from −8 down.

Sequence of NADPH oxidase 4 (Homo sapiens) (Q9NPH5 whole entry, looked up): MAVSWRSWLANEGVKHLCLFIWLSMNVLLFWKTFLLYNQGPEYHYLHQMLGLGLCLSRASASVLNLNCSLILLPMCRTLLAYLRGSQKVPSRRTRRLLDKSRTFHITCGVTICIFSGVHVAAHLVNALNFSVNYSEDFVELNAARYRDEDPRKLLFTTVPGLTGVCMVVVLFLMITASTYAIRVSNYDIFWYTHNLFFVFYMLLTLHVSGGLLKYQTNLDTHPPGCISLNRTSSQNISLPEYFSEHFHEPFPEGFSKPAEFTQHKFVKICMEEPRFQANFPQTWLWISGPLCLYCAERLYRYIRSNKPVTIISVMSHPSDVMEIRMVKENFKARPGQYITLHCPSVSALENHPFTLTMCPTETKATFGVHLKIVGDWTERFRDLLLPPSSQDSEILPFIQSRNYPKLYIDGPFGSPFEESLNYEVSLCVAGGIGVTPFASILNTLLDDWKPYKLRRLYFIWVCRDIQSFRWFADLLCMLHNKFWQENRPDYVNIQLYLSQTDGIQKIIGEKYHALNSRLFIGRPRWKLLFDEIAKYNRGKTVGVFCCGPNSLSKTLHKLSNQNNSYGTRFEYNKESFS
Sequence of NADPH oxidase 5 (Homo sapiens) (Q96PH1 whole entry, looked up): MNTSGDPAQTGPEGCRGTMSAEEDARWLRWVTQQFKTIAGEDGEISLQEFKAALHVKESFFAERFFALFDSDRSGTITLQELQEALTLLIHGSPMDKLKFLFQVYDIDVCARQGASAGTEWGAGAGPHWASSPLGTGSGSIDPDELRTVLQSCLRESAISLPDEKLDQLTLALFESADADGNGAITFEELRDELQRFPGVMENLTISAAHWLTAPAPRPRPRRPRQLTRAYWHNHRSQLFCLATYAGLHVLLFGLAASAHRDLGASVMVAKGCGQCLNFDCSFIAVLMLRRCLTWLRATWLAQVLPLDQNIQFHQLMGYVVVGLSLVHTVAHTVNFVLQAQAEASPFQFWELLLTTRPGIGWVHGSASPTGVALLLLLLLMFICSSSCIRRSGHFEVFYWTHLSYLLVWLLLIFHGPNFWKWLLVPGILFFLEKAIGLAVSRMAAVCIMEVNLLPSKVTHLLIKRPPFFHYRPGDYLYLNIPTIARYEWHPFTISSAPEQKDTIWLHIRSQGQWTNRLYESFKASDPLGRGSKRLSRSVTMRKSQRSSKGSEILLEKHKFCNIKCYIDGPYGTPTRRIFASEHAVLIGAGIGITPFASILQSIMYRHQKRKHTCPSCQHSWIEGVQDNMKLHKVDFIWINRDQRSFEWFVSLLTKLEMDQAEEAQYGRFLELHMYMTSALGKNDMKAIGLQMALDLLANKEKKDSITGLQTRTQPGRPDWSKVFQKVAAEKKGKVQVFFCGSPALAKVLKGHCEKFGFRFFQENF
Sequence of NADPH oxidase 2 (Homo sapiens) (P04839 whole entry, looked up): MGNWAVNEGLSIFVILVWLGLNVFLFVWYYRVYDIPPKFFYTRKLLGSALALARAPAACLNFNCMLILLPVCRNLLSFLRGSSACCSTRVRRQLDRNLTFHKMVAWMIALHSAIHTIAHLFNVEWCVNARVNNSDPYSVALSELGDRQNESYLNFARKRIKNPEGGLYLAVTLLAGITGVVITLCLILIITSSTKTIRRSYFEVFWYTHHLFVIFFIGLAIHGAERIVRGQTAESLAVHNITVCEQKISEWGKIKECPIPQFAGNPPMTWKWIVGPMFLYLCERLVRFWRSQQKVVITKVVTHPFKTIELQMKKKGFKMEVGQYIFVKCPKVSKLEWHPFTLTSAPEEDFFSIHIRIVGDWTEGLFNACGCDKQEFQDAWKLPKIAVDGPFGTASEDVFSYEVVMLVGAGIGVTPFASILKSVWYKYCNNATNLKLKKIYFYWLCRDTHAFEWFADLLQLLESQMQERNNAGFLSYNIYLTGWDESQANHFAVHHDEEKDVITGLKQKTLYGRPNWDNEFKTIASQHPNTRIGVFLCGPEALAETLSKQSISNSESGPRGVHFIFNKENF

Regarding `CC(CCN1CCc2nc(-c3ccccc3)c(-c3ccccc3)cc2C1)=NOC[C@@H](O)COCc1ccco1`, the z-score is 1.17 (inactive) in experiment [1]; 3.04 (inactive) in [3]; 0.369 (inactive) in experiment [4]; 0.686 (inactive) in experiment [5]; 0.195 (inactive) in experiment [6]; 0.615 in experiment [7]. The z-score was -0.636 (inactive) in experiment [8]; -0.00269 (inactive) in [9]; -0.624 in experiment [10]; 1.53 in [11]; -0.0838 in experiment [12]; 2.01 in experiment [13]. Besides, the z-score in experiment [14] is -0.293; in experiment [15], 0.465; in experiment [16], 1.65; in experiment [17], -0.278 (inactive); in experiment [18] it was 1.09; in experiment [19], -0.174. Also, the z-score in [20] was -0.684 (inactive). Further, the composite z-score in [2] is -0.101.
As to `C[C@H]1Cc2c(COc3ccccc3)nc3c(c2CO1)CN(CCOc1ccccc1)CC3`, the z-score in experiment [1] was 0.49 (inactive); in [3], 3.74 (inactive); in experiment [4] it was 0.484 (inactive); in [5] it was 1.68 (inactive); in experiment [6], 0.908 (inactive); in experiment [7], 0.44. Further, the z-score in experiment [8] is 0.539 (inactive); in [9], 0.191 (inactive); in [10], -0.00428; in [11], 1.05; in experiment [12], 0.175; in [13] it was 0.93. Besides, the z-score in [14] is -0.125; in [15] it was -0.517; in [16] it was 2.33; in experiment [17] it was 0.678 (inactive); in experiment [18], -0.041; in [19], 0.184. For the same compound, the z-score in experiment [20] was -0.0515 (inactive). The compound further came in with a composite z-score in experiment [2] of 0.2.
In the case of `O=C1CCCC(C2=CCCCC2=O)C1` (stereo not given), the z-score in [1] is -0.316 (inactive); in experiment [3], 0.599 (inactive); in experiment [4], -0.349 (inactive); in experiment [5] it was 0.231 (inactive); in experiment [6] it was -0.168 (inactive); in experiment [7], 0.142. In addition, the z-score in experiment [8] was -0.7 (inactive); in experiment [9] it was -0.427 (inactive); in experiment [10], -0.253; in experiment [11] it was -0.965; in [12], -0.824; in experiment [13], -0.114. Moreover, the z-score is 0.322 in experiment [14]; 0.652 in experiment [15]; 0.512 in experiment [16]; -0.845 (inactive) in experiment [17]; 0.987 in experiment [18]; -0.857 in experiment [19]. Moreover, in experiment [20], the z-score is -0.684 (inactive). Moreover, the composite z-score in experiment [2] was -0.0224.
Take `CC(C)(C)N1C(=O)[C@H]2[C@H]3[C@H](O)[C@H](O)CC(=O)[C@@H]3CC[C@H]2C1=O`: the z-score was -0.767 (inactive) in experiment [1]; 0.126 (inactive) in experiment [3]; 0.0976 (inactive) in experiment [4]; -1.24 (inactive) in experiment [5]; -0.0131 (inactive) in experiment [6]; 0.413 in experiment [7]. Further, the z-score in experiment [8] is -3.23 (inactive); in experiment [9], 0.0825 (inactive); in [10], 0.309; in experiment [11], -0.743; in experiment [12] it was 0.436; in experiment [13] it was 0.178. In addition, the z-score is -0.102 in experiment [14]; -0.052 in [15]; -0.323 in [16]; -0.715 (inactive) in [17]; 0.967 in experiment [18]; 0.419 in experiment [19]. Besides, the z-score in experiment [20] is 0.756 (inactive). Moreover, the composite z-score in [2] was -0.147.
